Measured values taken from the supplement of paper PMC7858590.

What follows are molecules tested on human monocyte-derived macrophages (polarized) (assay: cell shape (eccentricity) Z-score vs DMSO control; higher = more elongated, M2-like morphology). Settings: 5 µM; 24 h; macrophage state: M1-polarized (IFNg + TNFa), cytokines present during treatment.
Protocol: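 Primary-screen hits were rescreened on polarized hMDMs with the differentiating cytokines (IL-4 + IL-13 or IFNg + TNFa) kept in the medium during treatment with compound at 5 uM for 24 h. The eccentricity Z-score vs DMSO wells is averaged over experiments.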

Compared with `COc1cc([C@@H]2c3cc4c(cc3[C@H](OC(C)=O)[C@H]3COC(=O)[C@H]23)OCO4)cc(OC)c1OC`, `COc1cc([C@@H]2c3cc4c(c(O)c3C[C@H]3COC(=O)[C@@H]32)OCO4)cc(OC)c1OC` is lower in “cell shape (Z-score)” value: 7.24 for the first, 3.15 for the second.

`CCOC(=O)c1ncn2c1C1CCCN1C(=O)c1cc(OC)ccc1-2` (stereo not drawn) was tested, and the “cell shape (Z-score)” value was 1.88.

Same assay, conditions: 5 µM; 24 h; macrophage state: M2-polarized (IL-4 + IL-13), cytokines present during treatment

Compared with `C[C@H]1O[C@@H](O[C@H]2CC[C@]3(CO)C4CC[C@]5(C)[C@@H](C6=CC(=O)OC6)CC[C@]5(O)[C@@H]4CC[C@H]3C2)[C@H](O)[C@H](O)[C@@H]1O[C@@H]1O[C@H](CO)[C@@H](O)[C@H](O)[C@H]1O` (stereo partly drawn), `CC(C)=CCC[C@]1(C)C=Cc2c(O)c3c(c(CC=C(C)C)c2O1)O[C@]12C(=C[C@@H]4C[C@H]1C(C)(C)O[C@@]2(C/C=C(/C)C(=O)O)C4=O)C3=O` is higher in “cell shape (Z-score)” value: -17.5 for the first, -10 for the second.

First: c1ccc2c(c1)[I+]c1ccccc1-2
Second: COc1cc(Br)c(OC)c2c1C(CN)C2 (stereo not drawn)
The “cell shape (Z-score)” value of the first is lower: -19 for the first, 7.42 for the second.

In the case of `CN1C(=O)COc2c(C(=O)NC3CN4CCC3CC4)cc(Cl)cc21` (stereo not drawn), the “cell shape (Z-score)” value is reported as -3.99.
